# Screens as filed in PubChem BioAssay.
# Sfp inh: inhibitors of Bacillus subtilis Sfp phosphopantetheinyl transferase; Q9F4F7; 3.5% of 310,000 active; Potency, µM, without a hit: largest response in the series, negative = inhibition, most hits filed as inhibitors; Biochemical Sfp PPTase activity, qHTS;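 also: the enzyme is Sfp with the accession as filed and its product quenches rhodamine fluorescence; 0% = enzyme reaction without inhibitor and -100% = no enzyme wells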
#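 Fluorescence-quenching assay with 15 nM Sfp, 5 uM rhodamine-CoA and 12.5 uM BHQ-2-labelled ybbR peptide in pH 7.6 Hepes/MgCl2 buffer. Enzyme was pre-incubated with compound for 15 min at room temperature. Rate was taken from the 30-min fluorescence change (525/598 nm).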
# NPSR antag: antagonists of human neuropeptide S receptor cAMP signaling; Q6W5P4; 1% of 220,000 active; CHO-NPSR cells, cAMP TR-FRET, antagonist mode; Potency, µM (doses to about 38.3 µM), inactives show at the highest dose activity change, negative = inhibition, usual class: inhibitors; also: % is scaled to controls: 0 for no effect and ±100 for the full control effect; nearly all actives have a fitted effect of over 50% in size
# Target sequence (Q6W5P4 whole entry, looked up): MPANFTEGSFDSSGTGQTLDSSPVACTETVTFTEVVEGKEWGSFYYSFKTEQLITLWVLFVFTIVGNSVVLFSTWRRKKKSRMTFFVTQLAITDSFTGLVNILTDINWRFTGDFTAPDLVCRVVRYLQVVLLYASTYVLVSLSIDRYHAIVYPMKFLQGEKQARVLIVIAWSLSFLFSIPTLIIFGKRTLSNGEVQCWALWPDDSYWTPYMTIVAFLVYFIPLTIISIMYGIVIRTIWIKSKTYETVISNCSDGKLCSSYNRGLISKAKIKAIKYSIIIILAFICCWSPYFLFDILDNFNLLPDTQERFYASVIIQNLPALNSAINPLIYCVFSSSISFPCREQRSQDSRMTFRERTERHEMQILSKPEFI
# GCN5L2 inh: inhibitors of human GCN5L2 histone acetyltransferase | Q92830 | GCN5L2 HAT assay, ThioGlo1 CoA-SH fluorescence | Potency, µM (highest dose often 58.9 µM), without a hit: top-dose activity change, negative = inhibition, usual class: inhibitors | 0.21% of 390,000 active; also: % is scaled to controls: 0 for no effect and ±100 for the full control effect
#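 Free CoA generated was detected with ThioGlo1 (50uM) fluorescence at Ex340nm/Em540nm, read immediately and after 20 min at room temperature. Enzyme, 20 nM in HEPES pH 7.5 buffer, saw compounds 15 min before adding 75uM H3(1-25) peptide and 70uM acetyl-CoA.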
# JMJD2E inh: inhibitors of human JMJD2E histone demethylase | B2RXH2 | JMJD2E catalytic domain, FDH-coupled NADH fluorescence (FDH is formaldehyde dehydrogenase) | Potency, µM (highest dose often 57.1 µM), inactives show top-dose activity change, negative = inhibition, hits mostly inhibitors | 1.6% of 230,000 active; active = well fitted inhibition curve with a large enough effect, not every such curve was filed as active; inconclusive = small, poorly fitted or top-dose-only effect, or another doubt; inactive = no such curve, though single readings can be large or run the other way;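 also: 0% = wells with enzyme and -100% = buffer wells without enzyme; nearly all actives have a fitted effect of over 50% in size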
# Target sequence (B2RXH2 1-337 limits assumed): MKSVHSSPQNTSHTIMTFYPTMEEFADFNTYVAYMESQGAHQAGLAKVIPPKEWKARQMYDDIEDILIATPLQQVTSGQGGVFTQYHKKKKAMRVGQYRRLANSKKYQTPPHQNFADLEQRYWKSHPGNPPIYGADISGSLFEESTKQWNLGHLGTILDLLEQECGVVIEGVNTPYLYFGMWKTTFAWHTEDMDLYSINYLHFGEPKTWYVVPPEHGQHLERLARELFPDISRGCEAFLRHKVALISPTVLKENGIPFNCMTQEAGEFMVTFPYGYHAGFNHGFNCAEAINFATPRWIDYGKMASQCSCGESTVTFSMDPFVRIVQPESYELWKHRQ
# IMPase Li cell: membrane-permeable IMPase blocker, potentiated with lithium. Potency, µM (doses to about 59.4 µM), for inactives: at the highest dose activity, negative = IMPase inhibition, actives largely listed as inhibitors. 0.35% of 210,000 active. CHO-M1 cells, IP1 TR-FRET (IP-One), carbachol + lithium;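 also: IP1 builds up when IMPase is blocked and the TR-FRET signal falls; plate controls were basal vehicle for no effect and high inhibitor control for full effect; nearly all actives have a fitted effect of over 50% in size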
#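 CHO cells stably expressing M1 receptor (2000/well) were cultured 16–30 h, then exposed to compounds with a small lithium addition for 30 min at 37C. IP1 was measured by TR-FRET competition; AC50 from Hill fits.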
# Epigenetic reg: derepresses silenced GFP reporter in murine cells | murine LDR cells, GFP reporter derepression, 30 h | Potency, µM (titrated, usually from 53.9 µM), without a hit: at the highest dose GFP activation, actives largely listed as activators | 0.2% of 280,000 active; also: % of control where 0% means no effect; nearly all actives have a fitted effect of over 60% in size
#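 Derepression of a silenced CMV-GFP reporter in murine LDR cells is scored by enumerating GFP-positive cells with a laser-scanning microplate cytometer after 30 hours of treatment at 37 C.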
# * marks the source's active call; other numbers are inactive results; ? = inconclusive; / = no result given; ! = repeats disagree; [ ] = another dose, or the depositor's remark. Hits are enriched below; roughly 3.6% of the tested compounds scored in any of these assays. Unless noted, calls follow the shape of the dose curve; as a rule, active = well fitted curve in the direction sought with a large enough effect; inconclusive = small, poorly fitted or top-dose-only effect, or another doubt; inactive = no such curve, though single readings can be large; an effect the other way counts as inactive or inconclusive. Potency is read from the fitted curve at half-maximal effect.
SMILES,Sfp inh,NPSR antag,GCN5L2 inh,JMJD2E inh,IMPase Li cell,Epigenetic reg
CCC(=O)/C=C1\Sc2ccc(OC)cc2N1CC,50µM*,?,-20%,?,22%[38.3 µM],-1%
CCCCCCC#CC1C=CC(Oc2ccc(C=O)cc2)C(CO)O1 (stereo unspecified),5%,/,/,/,/,3%[10.1 µM]
CCOC(=O)c1c(C)[nH]c(C)c1S(=O)(=O)N1CCC(C(=O)Nc2ccc(OC)c(OC)c2)CC1,/,/,-4%,/,/,-1%
COc1ccccc1NC(=S)N(Cc1ccco1)Cc1cc2ccc(C)c(C)c2[nH]c1=O,50µM*,8%,-6%,-16%,-1%,2%
O=C(CSc1ccc(-c2ccco2)nn1)NC1CCCC1,-20%,16%,-7%,?,-10%,6%
CCCCn1c(SCC(=O)c2ccc3c(c2)OCCO3)nnc1-c1ccco1,50µM*,-15%[46.1 µM],-3%,0%,10%[38.3 µM],0%
COc1cc2c3nnc(-c4ccc(F)cc4)c-3cn(Cc3cccc(C)c3)c2cc1OC,8%,-17%[46.1 µM],-7%,?,13%[38.3 µM],3.5µM*
CCCCS(=O)(=O)/C=C\C1C2C=CC(C2)C1S(=O)(=O)CCCC (stereo unspecified),14%,-5%[46.1 µM],-2%,1%,1%[38.3 µM],-2%
COCCn1c(SCc2ccc(F)cc2)nc2c1c(=O)[nH]c(=O)n2C,45µM*,/,-4%,/,/,/
N#CC1=C(N)N(c2cccc(Cl)c2)C2=C(C(=O)CCC2)C1c1cc(CN2CCOCC2)cs1 (stereo unspecified),/,/,9%,/,/,3%
CCCCCn1c(=N)n(CC(O)COc2ccccc2OC)c2ccccc21 (stereo unspecified),25µM*!,-9%,-3%,-6%,-7%,-1%
C=CCOn1c(=O)c(-c2cc3ccccc3o2)[n+]([O-])c2ccccc21,5%,-18%[46.1 µM],1%,-2%,/,0%
COc1cc(C(C)C)c2c(c1)S(=O)(=O)N(COc1cc(=O)n3cccc(OCCN4CCCCC4)c3n1)C2=O,-18%,/,-19%,/,/,/
Cc1ccc(C(=O)C2=C(O)C(=O)N(c3ncccn3)C2c2ccc(Cl)cc2)o1 (stereo unspecified),-16%,-51%,-8%,-15%,13µM*,-1%
CN1CCN(c2ncc3nc(-c4ccccc4)c(=O)n(C)c3n2)CC1,16%,/,-12%,/,-29%,/
C/C(CCC1CC(C)OC1=O)=N/Nc1nc(-c2ccccc2)cs1 (stereo unspecified),50µM*,2%,-13%,-19%,6%,-3%
Cc1cccc(N2CCN(CCCNc3ncnc4onc(-c5ccc(F)cc5)c34)CC2C)c1 (stereo unspecified),/,/,24%,/,/,1%
CCCN1C(=O)CC(c2ccco2)Sc2ccccc21 (stereo unspecified),35µM*,-7%[46.1 µM],-19%,4%,37%[38.3 µM],2%
C/C(CS(=O)(=O)c1ccc(Cl)cc1)=N/NC(N)=S,79µM*,9%,-1%,1%,-4%,2%
C=C1CCN(C(C)C(=O)OCc2cccc(C)c2)S(=O)(=O)c2ccccc21 (stereo unspecified),0%,/,/,/,/,/
NC(=O)NC(=O)CC1S/C(=N/N=C/c2ccccc2)NC1=O (stereo unspecified),23%,11%,-4%,8%,-2%,0%
CC1(C)Cc2c(c(N3CCOCC3)nc3snc(Br)c23)CO1,45µM*,-12%[46.1 µM],-3%,-5%,-21%[38.3 µM],0%
CN(Cc1ccccc1)C(=O)[C@H](Cc1ccc2ccccc2c1)NC(=O)[C@@H]1C[C@@H](O)CN1C(=O)c1cn(C)c2ccccc12,-7%,/,-12%,/,26%,1%
C(=N\Nc1nn[nH]n1)/c1ccccc1,45µM*,-11%[46.1 µM],-6%[0.501 µM],6%,7%[38.3 µM],0%
Cc1cccc(N(Cc2cc3ccccc3[nH]c2=O)S(C)(=O)=O)c1,56µM*,1%,-12%,4%,-3%,-2%
SMILES,Sfp inh,NPSR antag,GCN5L2 inh,JMJD2E inh,IMPase Li cell,Epigenetic reg
C=CCC1(O)CCOc2ccccc21 (stereo unspecified),-15%,/,/,-2%,7%,-1%
COc1ccc2c(c1)C(=O)[C@H](OC(=O)NS(=O)(=O)c1ccc(C)cc1)[C@@H](c1ccc(OC)c(Br)c1)O2,18%,/,/,-12%,-2%,-1%
Cc1cc(N)ccc1-n1c(C)ccc1C,-9%,-8%[46.1 µM],-5%,?,-4%[38.3 µM],-1%
Cc1cccc2cc(-c3nc4c(C)cccn4c3NCc3ccco3)c(=O)[nH]c12,14%,-22%[46.1 µM],-9%[0.501 µM],0%,16%[38.3 µM],3%
Cc1ccc(-c2nc(CSc3nnc(C)n4c3cc3occc34)c(C)o2)cc1,/,/,-3%,/,/,8%
CCCCn1c(=O)[nH]c(=O)c2c1nc(-c1ccc(-c3ccccc3Br)o1)n2CCOC,40µM*,-20%[46.1 µM],-25%,?,-7%[38.3 µM],11%
CCCCN=C1NN=C(c2cc3ccccc3o2)CS1,-14%,-2%,3%,25µM*,5%,0%
COc1ccc(C(=O)CSc2nccn2C)cc1,56µM*,/,-1%,/,/,/
O=C(NNC(=O)c1cccnc1Cl)c1ccc(F)cc1,8%,/,1%,/,/,/
CCOC(=O)C1=C(C)NC(C)=C(C(=O)OCC)C1c1ccccc1C=CC(=O)OC(C)(C)C,33%,/,3%,/,/,/
O=C1C=CC(=O)N1CCCCCCN1C(=O)C=CC1=O,3.5µM*,?,0%,2%,34%,-1%
CCC(=O)Nc1ccccc1-c1nc2ccccc2n(Cc2cccc(Br)c2)c1=O,/,/,-4%,/,/,-2%
COc1ccc(NS(=O)(=O)c2cc(NC(=O)CC3CCCC3)ccc2N2CCOCC2)cc1,25µM*,-53%,-16%,?,3%,1%
COc1ccccc1-c1nn(CCC(=O)Nc2ccccc2)c2nc(C)cc(C)c12,/,/,-8%,/,/,5%
